Screening data: PubChem, National Center for Advancing Translational Sciences (NCATS)
Compounds with a hit are over-represented: about 21% of the library has one in this group of screens.
DRD3 antagonist: blocks the human D3 dopamine receptor; P35462; D3R cells, DiscoveRx beta-arrestin luminescence, antagonist mode; active compounds read low; max response, negative = inhibition, %; 360,000 tested, 2.5% active; in the data active = max response below about -50%; inconclusive = no clear call, values can overlap the other calls; also: % is scaled to controls: 0 for no effect and ±100 for the full control effect
Target sequence (P35462 whole entry, looked up): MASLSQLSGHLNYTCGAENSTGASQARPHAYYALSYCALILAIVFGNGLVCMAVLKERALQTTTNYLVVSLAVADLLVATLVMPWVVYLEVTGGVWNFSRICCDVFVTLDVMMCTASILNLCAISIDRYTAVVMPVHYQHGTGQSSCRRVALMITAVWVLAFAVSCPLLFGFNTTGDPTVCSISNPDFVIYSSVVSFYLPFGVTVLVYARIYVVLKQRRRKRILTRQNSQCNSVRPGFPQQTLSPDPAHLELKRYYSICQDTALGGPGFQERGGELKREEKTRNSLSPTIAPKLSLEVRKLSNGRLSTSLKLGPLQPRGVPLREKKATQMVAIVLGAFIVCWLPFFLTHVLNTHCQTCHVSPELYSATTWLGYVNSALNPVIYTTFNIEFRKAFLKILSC
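Cells expressing the human receptor were seeded at 1500 cells/well, incubated overnight at 37 degrees C in 5% CO2, then exposed to library compounds with dopamine controls for 90 minutes at 37 degrees C before luminescent detection.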
DT40 TDP1 CPT: DT40-hTDP1 cell growth loss with CPT; 420,000 tested, 12% active; Potency, µM (highest dose often 46.2 µM), without a hit: at the highest dose activity change, negative = growth inhibition, hits mostly inhibitors; AID 686979; chicken DT40 Tdp1-/-;hTDP1 cells + 20 nM CPT, ATP luminescence, 48 h; also: potency is read from the fitted curve at half-maximal effect; % is scaled to controls: 0 for no effect and ±100 for the full control effect; nearly all actives have a fitted effect of over 55% in size
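Chicken DT40 Tdp1-/- cells stably complemented with human TDP1 were seeded at 400 cells/well in medium containing 20 nM camptothecin, exposed to pin-transferred compounds, and grown at 37 °C for at least 48 hr. Viability was read as ATP luminescence.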
TDP1 cell noCPT: qHTS for Inhibitors of human tyrosyl-DNA phosphodiesterase 1 (TDP1): qHTS in cells in absence of CPT; DT40 Tdp1-/- hTDP1 cells, no CPT, ATP luminescence, 48 h; Potency, µM (titrated, usually from 46.2 µM), inactives show at the highest dose activity change, negative = growth inhibition, usual class: inhibitors; 420,000 tested, 15% active; also: potency is read from the fitted curve at half-maximal effect; % is scaled to controls: 0 for no effect and ±100 for the full control effect; nearly all actives have a fitted effect of over 55% in size
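No-CPT arm: Tdp1-/-;hTDP1 DT40 cells (400/well) plus compounds, incubated ≥48 hr at 37 °C. Readout CellTiter-Glo luminescence.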
IL-1B inflam inh: inflammasome signaling inhibition, IL-1 beta readout; AID 743279; THP-1 LPS/ATP IL-1B secretion, AlphaLISA, 16 h; active compounds read low; activity change, % at 57.5 µM; 360,000 tested, 4.7% active; in the data active = activity change below about -50%; inconclusive = mostly about -30% to -49%; also: % is scaled to controls: 0 for no effect and ±100 for the full control effect
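Secreted IL-1B measured by AlphaLISA bead assay after 16 h compound exposure of THP-1 cells; compounds (final up to 57.5 uM) added 1 h before LPS (250 ng/mL) and ATP (1.25 mM) stimulation; lower signal means less secretion.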
D3 ag: D3 dopamine receptor (human) agonism. P35462. D3R DiscoveRx beta-arrestin cells, luminescence, 90 min. max activation, %. 410,000 tested, 0.58% active; in the data active = max activation above about 30%; also: 0% is about no effect
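Agonist-mode cell screen: cells plated at 1500/well and incubated overnight at 37 °C, then exposed to library compounds for 90 min at 37 °C. Detection reagent was added for 30–60 min at room temperature, and luminescence was read.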
ClpP mod: qHTS Assay for Activators of ClpP. purified B. subtilis ClpP, FRET peptide cleavage, 20 min. 340,000 tested, 1.9% active. ATP-dependent Clp protease proteolytic subunit (Bacillus subtilis (strain 168)), P80244. Potency, µM (titrated, usually from 57.5 µM), inactives show at the top dose activity change, negative = active; active = well fitted falling curve with a large enough effect; inconclusive = small, poorly fitted or top-dose-only effect; inactive = no such curve, though single readings can be large or run the other way; also: potency is read from the fitted curve at half-maximal effect; the source files actives as falling curves though it sought activators and does not explain the sign; nearly all actives have a fitted effect of over 65% in size
Target sequence (P80244 whole entry, looked up): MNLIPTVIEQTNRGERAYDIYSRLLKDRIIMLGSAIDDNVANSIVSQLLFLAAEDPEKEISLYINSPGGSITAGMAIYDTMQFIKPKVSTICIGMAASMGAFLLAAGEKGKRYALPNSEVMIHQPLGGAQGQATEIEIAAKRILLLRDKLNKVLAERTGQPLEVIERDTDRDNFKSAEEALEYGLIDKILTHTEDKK
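FRET quenching reversal measured ClpP activation: 10 microg/mL B. subtilis ClpP at pH 8 with the FRET-FV decapeptide, read at 430 nm after 320 nm excitation. The 20-min minus 0-min signal was scaled between DMSO/no-enzyme wells and ADEP (5.8 microM final).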
* = called active by the depositor; u = inconclusive; x = not tested or not shown. Unless noted, calls follow the shape of the dose curve; as a rule, active = well fitted inhibition curve with a large enough effect; inconclusive = small, poorly fitted or top-dose-only effect; inactive = flat fitted curve, though single readings scatter.

SMILES	DRD3 antagonist	DT40 TDP1 CPT	TDP1 cell noCPT	IL-1B inflam inh	D3 ag	ClpP mod
COc1ccccc1C1CC(c2ccccc2)Nc2ncnn21 (stereo not drawn)	25	8.2µM*	23µM*	26	-2	-2%
COc1ccc(F)cc1C(=O)C1CCCN(C(=O)CSc2ccccn2)C1 (stereo not drawn)	11	-5%	-17%	36	1	x
COC(=O)C(CC(=O)c1ccc(Cl)cc1)c1ccccc1 (stereo not drawn)	-14	u	-29%	-5	-20	-4%
C=C(C)C(=O)Nc1ccc2c(c1)OCCOCCOCCO2	3	4%	-7%	-4	6	x
Cc1cccc(/C=N/NC(=O)c2ccc(F)cc2)n1	-5	u	u	43	-3	1%
O=C(c1ccco1)N1CCC2(CC1)CN(C(c1ccccc1)c1ccccc1)C2	x	u	15µM*	x	x	x
C=C(C)c1cccc(C(C)(C)NC(=O)Nc2ccc(C)cn2)c1	1	18µM*	18µM*	-6	-7	1%
Cc1ccnc(NC(=O)C2CCCN(c3ncnc4c3nc3n4CCCCC3)C2)c1 (stereo not drawn)	4	-10%	u	24	-3	x
COc1ccc(C(C)(O)c2nc(-c3ccc(F)c(Cl)c3)cs2)cc1 (stereo not drawn)	-2	u	u	29	-2	-12%
CCOc1ccc(C(=O)c2cn(CC(=O)Nc3cccc(OC)c3)c3cc4c(cc3c2=O)OCCO4)cc1	x	-26%	u	x	-15	-7%
Cc1cc(C(=O)COC(=O)c2ccco2)c(C)n1Cc1ccco1	-9	u	-15%	-13	-5	-4%
O=C(CCCn1c(=O)c2cccn2c2ccccc21)Nc1cc(C(F)(F)F)ccc1Cl	x	u	u	x	3	-15%
COc1ccccc1NC(=O)CCN1CCC(C(N)=O)CC1	x	-18%	-6%	x	-17	0%
Cc1cc2nc(C)n(CCCN)c2cc1C	u	23µM*	18µM*	27	-1	0%
CCNc1ncc2nc(-c3cccs3)c(=O)n(-c3ccccc3)c2n1	x	-18%	-6%	x	x	x
Nn1c(SCC(=O)NCCc2ccc(F)cc2)nnc1C1CCCCC1	-13	0%	-5%	10	-3	-1%
C[C@@H]1CN([C@@H](C)CO)S(=O)(=O)c2ccc(-c3cccc(C#N)c3)cc2O[C@@H]1CN(C)C(=O)c1ccc(F)cc1	-11	u	21µM*	-26	-12	2%
CC(C)(C)OC(=O)NCCCCCNC(=O)c1nc[nH]c1C(=O)NCCCCCNC(=O)OC(C)(C)C	91	12µM*	10µM*	19	25	0%
CC(C)c1ccc(Nc2nc(N3CCOCC3)nc(N3CCOCC3)n2)cc1	-74*	18µM*	18µM*	-8	-10	1%
O=C(Nc1ccc(-c2nc3cc(NC(=O)c4ccc(Cl)cc4)ccc3o2)cc1)c1ccc(Cl)cc1	x	0%	4.1µM*	x	-11	0%
Cc1cc2c(cc1C)N(Cc1ccc(Cl)cc1)C1=NCCCN12	-1	2.6µM*	5.2µM*	x	-30	-2%
CN(C)c1ccc(CN(C(=O)c2ccccc2Br)C2CCS(=O)(=O)C2)cc1 (stereo not drawn)	-4	-25%	-4%	-7	7	2%
COc1ccc(C2C=C(c3ccccc3)Nc3nnnn32)cc1 (stereo not drawn)	-20	-18%	u	2	-9	u
COc1cccc(C2=CC(c3cccc(OC)c3OC)n3nnnc3N2)c1 (stereo not drawn)	5	12µM*	16µM*	-18	-5	-1%
COc1cc(F)ccc1-c1csc(C(O)(c2ccccc2)C(F)(F)F)n1 (stereo not drawn)	0	23µM*	15µM*	u	-7	-4%
SMILES	DRD3 antagonist	DT40 TDP1 CPT	TDP1 cell noCPT	IL-1B inflam inh	D3 ag	ClpP mod
COC(=O)C(Cc1ccccc1)NC(=O)CNC(=O)c1ccc(Br)cc1 (stereo not drawn)	u	6%	-6%	-19	-10	x
O=C(NC1CCCC1)C(c1ccccn1)N(C(=O)c1csnn1)C1CCCCC1 (stereo not drawn)	-19	21µM*	u	37	-3	-4%
Cc1ccc(CNS(=O)(=O)c2ccc3c(c2)CCN3C(=O)CCCC(=O)O)cc1	6	2%	15%	29	1	x
O=C(Nc1sc2c(c1C(=O)Nc1ccccc1Cl)CCCC2)c1ccccc1F	x	-7%	-10%	x	-2	u
O=c1[nH]c(=O)n(Cc2ccccc2)c2nc(-c3ccc(Oc4ccc(F)cc4)c([N+](=O)[O-])c3)n(CCO)c12	-5	16µM*	18µM*	-23	-5	6%
CCCN(CCC)C(=O)Cn1c(=O)c2ccccc2n2c(=S)sc(-c3ccccc3C)c12	-24	10µM*	15µM*	21	1	1%
Cc1ccc2nc(C3CCCCC3)[nH]c2c1	-20	-8%	u	-17	-4	1%
CCCCN(C)CCNC(=O)c1cc(-c2cccnc2)nc2ccc(S(=O)(=O)N3CCC(C)CC3)cc12	-10	u	15µM*	-14	-9	-4%
CCCc1nc2ccccc2n2c(-c3ccccc3)c3c(=O)n(C)c(=O)n(C)c3c12	x	13µM*	u	x	2	-4%
Cc1ccc(-c2nc3ccccc3[nH]2)cc1NC(=O)c1ccco1	15	-25%	u	-9	4	-6%
CCCCN(C)C(=O)CCCCn1c(=O)[nH]c2cc(OCC)c(OCC)cc2c1=O	13	u	u	0	1	35µM*
CSc1nc(C(C)C)ccc1CNC(=O)CC(C)c1ccccc1 (stereo not drawn)	-11	-25%	23µM*	18	-2	x
